From PMC7862700, “An all-to-all approach to the identification of sequence-specific readers for epigenetic DNA modifications on cytosine”

Legend:
Assay in all cases: DAPPL (digital affinity profiling via proximity ligation, sequencing); 10 mM Tris-HCl pH 7.5, 50 mM NaCl, 1 mM DTT, 4% glycerol, room temperature, 30 min; GST-TFs on glutathione beads, 16-mer random dsDNA library, 0.1% formaldehyde crosslink after washing; high values mean tight binding
Conditions in all cases: protein: recombinant; tags: N-terminal GST; dsDNA, one strand shown
FLI1 = biological target: T1, FLI1 (Homo sapiens, UniProt Q01543 1-452)
T1 sequence: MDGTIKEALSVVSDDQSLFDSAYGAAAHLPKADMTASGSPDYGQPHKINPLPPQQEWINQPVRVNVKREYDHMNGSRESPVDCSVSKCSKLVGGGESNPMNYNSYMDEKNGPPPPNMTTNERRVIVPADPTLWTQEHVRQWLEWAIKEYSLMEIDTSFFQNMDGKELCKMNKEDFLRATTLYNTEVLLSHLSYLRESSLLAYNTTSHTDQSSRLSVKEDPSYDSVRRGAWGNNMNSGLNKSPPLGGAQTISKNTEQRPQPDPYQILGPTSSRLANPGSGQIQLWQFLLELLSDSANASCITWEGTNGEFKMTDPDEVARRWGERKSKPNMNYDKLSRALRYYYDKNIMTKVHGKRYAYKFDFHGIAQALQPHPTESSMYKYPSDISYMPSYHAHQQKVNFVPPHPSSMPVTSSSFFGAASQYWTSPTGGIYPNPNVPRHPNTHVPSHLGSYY
In short: (§1)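 The binding signal reported is, for every hexamer, its read frequency for a factor over its read frequency for the tag-only sample. Reads came from pools of yeast-expressed, GST-fused human transcription factors on glutathione beads, barcoded with DNA and mixed with that sample, which were incubated with 200 nmole of a random double-stranded 16-mer DNA library in Tris/NaCl/DTT/glycerol buffer at room temperature for 30 min. After washing, the pools were crosslinked with 0.1% formaldehyde, proximity-ligated with BsaI/T4 ligase for 1 h at 37 °C, PCR-amplified and sequenced on an Illumina NextSeq500.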

ELK1 = biological target: T2, ELK1 (Homo sapiens, UniProt P19419 1-428)
T2 sequence: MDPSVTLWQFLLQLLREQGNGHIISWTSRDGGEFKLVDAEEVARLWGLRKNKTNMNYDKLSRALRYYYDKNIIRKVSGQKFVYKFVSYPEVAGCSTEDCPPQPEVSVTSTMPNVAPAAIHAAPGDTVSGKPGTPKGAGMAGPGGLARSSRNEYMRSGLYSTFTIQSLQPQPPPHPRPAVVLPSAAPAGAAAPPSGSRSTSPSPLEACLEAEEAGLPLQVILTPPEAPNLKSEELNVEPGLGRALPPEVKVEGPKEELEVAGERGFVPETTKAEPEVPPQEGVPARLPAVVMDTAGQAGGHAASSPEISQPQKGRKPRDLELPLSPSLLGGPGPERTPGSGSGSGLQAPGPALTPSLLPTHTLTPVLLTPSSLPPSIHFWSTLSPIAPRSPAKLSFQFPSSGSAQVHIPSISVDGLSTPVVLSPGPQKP
In short: as §1

GABPA = biological target: T3, GABPA (Homo sapiens, UniProt Q06546 1-454)
T3 sequence: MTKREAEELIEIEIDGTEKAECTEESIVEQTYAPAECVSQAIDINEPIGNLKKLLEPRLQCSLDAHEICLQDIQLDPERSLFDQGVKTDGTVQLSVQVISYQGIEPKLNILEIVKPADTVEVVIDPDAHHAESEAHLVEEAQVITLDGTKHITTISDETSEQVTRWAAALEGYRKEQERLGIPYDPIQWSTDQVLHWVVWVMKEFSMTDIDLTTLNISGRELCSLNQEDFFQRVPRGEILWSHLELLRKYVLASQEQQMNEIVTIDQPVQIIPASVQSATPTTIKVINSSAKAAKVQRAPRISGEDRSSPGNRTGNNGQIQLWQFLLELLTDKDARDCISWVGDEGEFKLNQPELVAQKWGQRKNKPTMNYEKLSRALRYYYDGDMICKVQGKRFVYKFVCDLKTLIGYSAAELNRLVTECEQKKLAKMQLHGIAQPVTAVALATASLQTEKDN
In short: as §1

ERG = biological target: T4, ERG (Homo sapiens, UniProt P11308 1-479)
T4 sequence: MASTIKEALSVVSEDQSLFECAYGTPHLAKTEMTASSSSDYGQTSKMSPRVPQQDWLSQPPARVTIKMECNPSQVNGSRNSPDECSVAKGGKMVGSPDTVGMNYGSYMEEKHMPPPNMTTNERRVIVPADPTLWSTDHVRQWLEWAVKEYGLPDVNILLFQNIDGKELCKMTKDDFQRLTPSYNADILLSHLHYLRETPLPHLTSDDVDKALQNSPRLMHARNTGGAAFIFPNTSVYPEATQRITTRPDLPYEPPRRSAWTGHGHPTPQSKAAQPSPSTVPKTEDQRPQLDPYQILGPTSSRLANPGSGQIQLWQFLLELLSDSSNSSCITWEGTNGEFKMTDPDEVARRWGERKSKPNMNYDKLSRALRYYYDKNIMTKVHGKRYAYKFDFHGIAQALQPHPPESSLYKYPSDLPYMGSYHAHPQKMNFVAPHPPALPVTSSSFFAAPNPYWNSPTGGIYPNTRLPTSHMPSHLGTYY
In short: as §1

ELF1 = ELF1 (Homo sapiens, UniProt P32519 1-619)
Chain of ELF1 (P32519 whole entry): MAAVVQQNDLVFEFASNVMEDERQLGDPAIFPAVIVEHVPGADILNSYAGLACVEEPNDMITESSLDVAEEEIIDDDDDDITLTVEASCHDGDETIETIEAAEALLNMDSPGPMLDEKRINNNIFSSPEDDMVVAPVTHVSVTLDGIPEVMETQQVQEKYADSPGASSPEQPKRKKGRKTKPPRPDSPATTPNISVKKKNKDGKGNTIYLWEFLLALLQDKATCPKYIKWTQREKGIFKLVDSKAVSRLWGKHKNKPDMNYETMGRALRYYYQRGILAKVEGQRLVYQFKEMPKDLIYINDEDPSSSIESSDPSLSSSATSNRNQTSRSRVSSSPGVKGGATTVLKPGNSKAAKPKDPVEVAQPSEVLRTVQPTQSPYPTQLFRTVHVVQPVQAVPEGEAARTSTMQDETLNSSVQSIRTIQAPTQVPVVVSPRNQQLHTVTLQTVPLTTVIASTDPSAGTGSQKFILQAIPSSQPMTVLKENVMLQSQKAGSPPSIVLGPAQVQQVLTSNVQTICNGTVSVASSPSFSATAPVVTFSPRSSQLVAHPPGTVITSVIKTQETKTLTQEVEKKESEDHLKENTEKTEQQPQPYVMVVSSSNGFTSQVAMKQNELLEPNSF
In short: as §1

SPI1 = SPI1 (Homo sapiens, UniProt P17947 1-270)
In short: as §1

SPIB = SPIB (Homo sapiens, UniProt Q01892 1-262)
Chain of SPIB (Q01892 whole entry): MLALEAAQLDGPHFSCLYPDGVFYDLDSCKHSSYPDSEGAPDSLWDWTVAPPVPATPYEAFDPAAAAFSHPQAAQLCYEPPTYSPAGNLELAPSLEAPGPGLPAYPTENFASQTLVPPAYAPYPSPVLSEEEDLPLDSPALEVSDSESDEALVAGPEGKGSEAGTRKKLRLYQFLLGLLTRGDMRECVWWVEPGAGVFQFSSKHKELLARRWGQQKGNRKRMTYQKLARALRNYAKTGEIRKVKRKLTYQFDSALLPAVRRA
In short: as §1

ELK3 = biological target: T5, ELK3 (Homo sapiens, UniProt P41970 1-407)
T5 sequence: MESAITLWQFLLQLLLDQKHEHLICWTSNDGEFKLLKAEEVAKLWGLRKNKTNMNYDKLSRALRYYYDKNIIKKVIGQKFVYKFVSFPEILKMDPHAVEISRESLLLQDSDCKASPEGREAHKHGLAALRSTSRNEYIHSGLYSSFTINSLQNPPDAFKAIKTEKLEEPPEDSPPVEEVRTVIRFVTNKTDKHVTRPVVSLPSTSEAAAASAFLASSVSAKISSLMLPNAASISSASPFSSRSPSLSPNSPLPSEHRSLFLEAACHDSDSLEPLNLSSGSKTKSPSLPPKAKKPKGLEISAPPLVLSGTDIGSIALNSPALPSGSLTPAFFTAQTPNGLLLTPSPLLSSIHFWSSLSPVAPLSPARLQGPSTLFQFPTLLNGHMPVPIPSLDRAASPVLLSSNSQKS
In short: as §1

FEV = biological target: T6, FEV (Homo sapiens, UniProt Q99581 1-238)
T6 sequence: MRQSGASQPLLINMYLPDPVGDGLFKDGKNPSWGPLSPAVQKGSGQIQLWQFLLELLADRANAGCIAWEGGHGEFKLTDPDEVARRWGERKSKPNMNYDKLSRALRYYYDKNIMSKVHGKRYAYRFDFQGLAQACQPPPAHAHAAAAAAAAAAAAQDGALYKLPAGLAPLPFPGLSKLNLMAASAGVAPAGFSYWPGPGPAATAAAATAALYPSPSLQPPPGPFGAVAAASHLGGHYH
In short: as §1

ETV5 = ETV5 (Homo sapiens, UniProt P41161 1-510)
Chain of ETV5 (P41161 whole entry): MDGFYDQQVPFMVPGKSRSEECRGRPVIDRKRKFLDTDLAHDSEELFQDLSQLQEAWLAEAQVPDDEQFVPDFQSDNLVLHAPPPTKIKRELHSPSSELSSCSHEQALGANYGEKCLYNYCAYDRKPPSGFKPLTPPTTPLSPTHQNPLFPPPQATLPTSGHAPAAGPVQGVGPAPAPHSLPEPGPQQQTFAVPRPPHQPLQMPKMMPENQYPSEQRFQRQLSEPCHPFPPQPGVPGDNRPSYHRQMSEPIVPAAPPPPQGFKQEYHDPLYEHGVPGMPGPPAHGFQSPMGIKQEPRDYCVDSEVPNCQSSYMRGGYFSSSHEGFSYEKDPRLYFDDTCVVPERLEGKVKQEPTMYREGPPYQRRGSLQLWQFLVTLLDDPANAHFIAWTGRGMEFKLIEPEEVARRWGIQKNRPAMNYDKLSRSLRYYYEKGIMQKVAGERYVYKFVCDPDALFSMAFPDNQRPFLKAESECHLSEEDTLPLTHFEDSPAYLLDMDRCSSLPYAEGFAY
In short: as §1

SPIC = biological target: T7, SPIC (Homo sapiens, UniProt Q8N5J4 1-248)
T7 sequence: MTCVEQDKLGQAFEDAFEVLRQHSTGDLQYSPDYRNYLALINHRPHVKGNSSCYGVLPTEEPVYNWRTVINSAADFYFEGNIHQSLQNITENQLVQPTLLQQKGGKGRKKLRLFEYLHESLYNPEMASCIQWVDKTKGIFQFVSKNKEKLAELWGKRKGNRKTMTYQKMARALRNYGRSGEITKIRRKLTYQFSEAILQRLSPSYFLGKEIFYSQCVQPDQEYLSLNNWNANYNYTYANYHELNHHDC
In short: as §1

ELF4 = ELF4 (Homo sapiens, UniProt Q99607 1-663)
Chain of ELF4 (Q99607 whole entry): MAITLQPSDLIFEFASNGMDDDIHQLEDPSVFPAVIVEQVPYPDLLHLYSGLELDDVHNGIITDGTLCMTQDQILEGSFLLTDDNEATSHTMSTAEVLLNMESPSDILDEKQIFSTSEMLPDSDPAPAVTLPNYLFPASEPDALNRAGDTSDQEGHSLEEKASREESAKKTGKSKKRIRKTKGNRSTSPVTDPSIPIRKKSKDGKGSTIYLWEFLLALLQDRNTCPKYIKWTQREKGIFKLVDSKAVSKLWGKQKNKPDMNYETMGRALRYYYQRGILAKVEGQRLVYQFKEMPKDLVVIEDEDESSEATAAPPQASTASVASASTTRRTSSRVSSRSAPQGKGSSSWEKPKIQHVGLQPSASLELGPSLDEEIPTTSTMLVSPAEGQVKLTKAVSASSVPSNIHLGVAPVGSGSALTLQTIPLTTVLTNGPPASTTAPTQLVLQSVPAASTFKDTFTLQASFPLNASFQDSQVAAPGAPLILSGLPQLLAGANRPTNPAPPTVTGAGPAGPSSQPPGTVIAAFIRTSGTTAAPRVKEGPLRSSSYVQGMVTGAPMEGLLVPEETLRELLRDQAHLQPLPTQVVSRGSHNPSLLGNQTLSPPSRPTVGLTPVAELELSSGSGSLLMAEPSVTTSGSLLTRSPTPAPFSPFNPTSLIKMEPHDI
In short: as §1

ETV1 = ETV1 (Homo sapiens, UniProt P50549 1-477)
Chain of ETV1 (P50549 whole entry): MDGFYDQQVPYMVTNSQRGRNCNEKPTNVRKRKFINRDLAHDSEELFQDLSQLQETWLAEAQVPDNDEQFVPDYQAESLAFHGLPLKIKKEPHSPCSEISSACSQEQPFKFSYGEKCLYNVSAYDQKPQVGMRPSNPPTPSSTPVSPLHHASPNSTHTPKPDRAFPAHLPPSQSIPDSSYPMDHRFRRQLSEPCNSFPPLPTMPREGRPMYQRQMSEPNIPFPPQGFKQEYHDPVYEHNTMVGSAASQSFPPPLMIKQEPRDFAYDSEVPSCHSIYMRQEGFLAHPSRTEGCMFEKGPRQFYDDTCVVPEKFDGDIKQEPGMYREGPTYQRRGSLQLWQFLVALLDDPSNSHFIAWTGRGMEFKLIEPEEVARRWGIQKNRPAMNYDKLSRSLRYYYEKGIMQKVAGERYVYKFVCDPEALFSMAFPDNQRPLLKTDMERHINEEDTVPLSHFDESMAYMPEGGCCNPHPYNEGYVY
In short: as §1

ERF = biological target: T8, ERF (Homo sapiens, UniProt P50548 1-548)
T8 sequence: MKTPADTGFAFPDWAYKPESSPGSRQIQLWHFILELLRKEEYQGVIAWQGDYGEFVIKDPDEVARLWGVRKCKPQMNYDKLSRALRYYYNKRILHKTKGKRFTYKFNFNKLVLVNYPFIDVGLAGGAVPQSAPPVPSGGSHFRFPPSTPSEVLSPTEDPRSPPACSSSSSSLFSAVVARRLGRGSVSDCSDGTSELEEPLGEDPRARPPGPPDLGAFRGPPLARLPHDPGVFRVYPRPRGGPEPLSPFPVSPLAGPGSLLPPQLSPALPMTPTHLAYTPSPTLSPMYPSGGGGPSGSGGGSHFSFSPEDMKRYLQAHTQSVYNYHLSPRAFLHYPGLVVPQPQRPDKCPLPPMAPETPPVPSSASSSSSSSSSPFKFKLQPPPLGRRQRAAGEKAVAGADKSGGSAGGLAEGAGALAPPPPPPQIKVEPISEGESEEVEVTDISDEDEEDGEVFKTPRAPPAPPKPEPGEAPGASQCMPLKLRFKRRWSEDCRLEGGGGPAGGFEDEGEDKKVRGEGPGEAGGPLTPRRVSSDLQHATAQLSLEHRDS
In short: as §1

ETV3L = biological target: T9, ETV3L (Homo sapiens, UniProt Q6ZN32 1-361)
T9 sequence: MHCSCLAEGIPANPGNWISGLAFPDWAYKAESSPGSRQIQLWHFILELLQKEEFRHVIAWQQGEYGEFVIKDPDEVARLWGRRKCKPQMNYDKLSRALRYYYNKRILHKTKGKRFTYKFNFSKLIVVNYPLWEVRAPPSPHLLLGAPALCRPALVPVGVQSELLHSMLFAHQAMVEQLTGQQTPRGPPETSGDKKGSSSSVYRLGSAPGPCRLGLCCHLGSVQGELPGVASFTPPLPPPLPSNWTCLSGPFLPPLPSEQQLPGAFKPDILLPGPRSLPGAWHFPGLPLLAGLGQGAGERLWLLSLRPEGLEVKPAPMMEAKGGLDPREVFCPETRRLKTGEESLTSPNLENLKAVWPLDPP
In short: as §1

ETS2 = biological target: T10, ETS2 (Homo sapiens, UniProt P15036 1-469)
T10 sequence: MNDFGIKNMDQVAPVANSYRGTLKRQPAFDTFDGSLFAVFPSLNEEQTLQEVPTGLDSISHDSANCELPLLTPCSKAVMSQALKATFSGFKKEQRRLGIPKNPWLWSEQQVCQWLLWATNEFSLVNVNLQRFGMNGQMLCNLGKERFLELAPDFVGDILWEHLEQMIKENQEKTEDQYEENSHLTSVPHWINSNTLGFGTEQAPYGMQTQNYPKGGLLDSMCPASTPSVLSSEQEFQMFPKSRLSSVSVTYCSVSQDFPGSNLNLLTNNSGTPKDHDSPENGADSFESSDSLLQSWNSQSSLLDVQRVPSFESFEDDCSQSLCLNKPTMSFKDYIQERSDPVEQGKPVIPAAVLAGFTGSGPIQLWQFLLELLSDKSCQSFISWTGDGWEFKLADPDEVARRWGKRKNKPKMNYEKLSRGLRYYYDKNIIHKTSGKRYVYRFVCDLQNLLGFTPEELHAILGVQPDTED
In short: as §1

ETV3 = biological target: T11, ETV3 (Homo sapiens, UniProt P41162-2 1-143)
T11 sequence: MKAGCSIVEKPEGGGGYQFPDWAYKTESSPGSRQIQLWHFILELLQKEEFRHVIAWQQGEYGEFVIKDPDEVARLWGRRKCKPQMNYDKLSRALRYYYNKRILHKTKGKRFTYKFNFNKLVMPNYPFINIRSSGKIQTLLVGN
In short: as §1

ETV6 = ETV6 (Homo sapiens, UniProt P41212 1-452)
Chain of ETV6 (P41212 whole entry): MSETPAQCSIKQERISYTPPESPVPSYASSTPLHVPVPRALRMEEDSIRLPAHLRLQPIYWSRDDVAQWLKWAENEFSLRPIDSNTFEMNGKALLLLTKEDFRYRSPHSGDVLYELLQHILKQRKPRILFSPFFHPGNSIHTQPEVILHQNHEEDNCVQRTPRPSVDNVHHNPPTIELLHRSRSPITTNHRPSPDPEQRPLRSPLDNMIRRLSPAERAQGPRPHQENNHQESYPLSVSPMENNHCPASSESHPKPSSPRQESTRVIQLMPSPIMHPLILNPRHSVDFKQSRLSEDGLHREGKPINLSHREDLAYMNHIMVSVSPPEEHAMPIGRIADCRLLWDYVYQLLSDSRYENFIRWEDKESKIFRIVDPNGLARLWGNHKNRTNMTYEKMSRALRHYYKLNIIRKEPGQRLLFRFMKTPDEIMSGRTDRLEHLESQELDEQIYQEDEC
In short: as §1

CATCGC
binding signal (FLI1): 1.08 fold enrichment (6-mer frequency, TF over GST control)
binding signal (ELK1): 1.13 fold enrichment (6-mer frequency, TF over GST control)
binding signal (GABPA): 1.13 fold enrichment (6-mer frequency, TF over GST control)
binding signal (ERG): 1.06 fold enrichment (6-mer frequency, TF over GST control)
binding signal (ELF1): 1.06 fold enrichment (6-mer frequency, TF over GST control)
binding signal (SPI1): 1.06 fold enrichment (6-mer frequency, TF over GST control)
binding signal (SPIB): 1.1 fold enrichment (6-mer frequency, TF over GST control)
binding signal (ELK3): 1.23 fold enrichment (6-mer frequency, TF over GST control)
binding signal (FEV): 1.07 fold enrichment (6-mer frequency, TF over GST control)
binding signal (ETV5): 1.04 fold enrichment (6-mer frequency, TF over GST control)
binding signal (SPIC): 1.03 fold enrichment (6-mer frequency, TF over GST control)
binding signal (ELF4): 1.13 fold enrichment (6-mer frequency, TF over GST control)
binding signal (ETV1): 1.06 fold enrichment (6-mer frequency, TF over GST control)
binding signal (ERF): 1.06 fold enrichment (6-mer frequency, TF over GST control)
binding signal (ETV3L): 1.21 fold enrichment (6-mer frequency, TF over GST control)
binding signal (ETS2): 1.14 fold enrichment (6-mer frequency, TF over GST control)
binding signal (ETV3): 1.1 fold enrichment (6-mer frequency, TF over GST control)
binding signal (ETV6): 1.02 fold enrichment (6-mer frequency, TF over GST control)
